Source: PubChem (several laboratories)
FXIa inh mix – FXIa protease inhibitors in compound pools, primary screen, biochemical, 10-compound mixtures. 62,000 compounds, 0.19% hits. AID 680, 2007. inhibition, % at 5 µM. purified FXIa, fluorogenic substrate, pooled mixtures. Coagulation factor XI (Homo sapiens), P03951;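 further: each value is inhibition by a whole ten-compound pool holding the compound; 0% = enzyme with no mixture and 100% = wells lacking enzyme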
M1 antagonist – antagonists of rat M1 muscarinic receptor; CHO-M1 cells, Fluo-4 calcium, ACh EC80 antagonist mode; active compounds read low; B-score at 10 µM; Muscarinic acetylcholine receptor M1 (Rattus norvegicus), P08482; 64,000 compounds, 3.4% hits;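 active means calcium fluorescence response, raw or row-and-column corrected B-score, differing from the plate sample mean either way at a set confidence level, mostly lower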
Target sequence (P08482 whole entry, looked up): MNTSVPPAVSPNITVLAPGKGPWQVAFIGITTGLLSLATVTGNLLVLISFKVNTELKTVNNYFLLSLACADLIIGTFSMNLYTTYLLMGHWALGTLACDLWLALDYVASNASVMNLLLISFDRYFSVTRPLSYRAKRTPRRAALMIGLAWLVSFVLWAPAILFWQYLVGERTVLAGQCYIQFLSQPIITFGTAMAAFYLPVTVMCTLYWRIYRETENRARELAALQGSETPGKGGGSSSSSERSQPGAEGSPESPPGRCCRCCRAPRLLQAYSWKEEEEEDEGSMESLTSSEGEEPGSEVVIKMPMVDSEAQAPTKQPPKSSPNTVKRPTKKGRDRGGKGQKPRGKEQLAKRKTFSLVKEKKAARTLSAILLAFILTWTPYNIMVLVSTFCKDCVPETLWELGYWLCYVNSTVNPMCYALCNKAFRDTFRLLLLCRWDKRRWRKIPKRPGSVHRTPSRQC
D1 allo mod – D1 CRE-luciferase signal change, two-sided – cell-based, HEK293 D1, dopamine EC30, D1 allosteric modulator project, primary screen; D(1A) dopamine receptor (Homo sapiens), P21728; dopamine EC30 potentiation; actives deviate in either direction; B-score at 10 µM; 58,000 compounds, 5.9% hits; AID 641, 2007;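 active means luminescence count or its row- and column-corrected plate score outside the 99.7% band of the plate's sample wells, on either side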
M1 ag – M1 muscarinic receptor agonists, primary screen, CHO-M1 cells, Fluo-4 calcium, agonist mode. B-score at 10 µM. Muscarinic acetylcholine receptor M1. 64,000 compounds, 3% hits. Fluo-4 calcium fluorescence; active compounds read high;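 active means fluorescence rise, raw or as B-score row- and column-corrected plate score, outside the 99.7% band of its plate's samples, either direction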
DAT uptake mod – changed hDAT dopamine uptake under cocaine IC80, either direction, primary screen, cocaine antagonist project, cell-based, LLC-PK1 hDAT, [14C]-dopamine uptake, MLSMR; Sodium-dependent dopamine transporter (Homo sapiens), Q01959; LLC-PK1 hDAT cells, [14C]-dopamine uptake with cocaine IC80; actives deviate in either direction; B-score at 10 µM; 110,000 compounds, 1.3% hits; AID 449768, 2010;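 active means Z score or B-score, a plate-position-corrected score, falls beyond the plate's 99.7% confidence bounds, in either direction; inactive means both scores lie inside the 99.7% bounds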;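 further: scored against the spread of the other compound wells on the same plate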
FXIIa mix inh – human factor XIIa inhibitors, primary screen, biochemical, pooled compound mixtures, fluorogenic substrate; Coagulation factor XII (Homo sapiens), P00748; purified FXIIa; inhibition, % at 5 µM; 62,000 compounds, 0.2% hits;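 further: 0% = enzyme without compound and 100% = no enzyme blank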
D1 PAM confirm – D1 receptor positive allosteric modulators, retest, confirmation, cell-based, HEK293 D1, CRE-luciferase, duplicate | AID 642, 2007 | luminescence at 10 µM | 2,200 compounds, 88% hits | shares compounds with D1 allo mod | dopamine EC30 potentiation; active compounds read high;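 active means luminescence in either of two replicates above the same-plate mean plus 3 SD of the low-dose dopamine control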
D1 no dopamine – D1 receptor agonism without dopamine, confirmation, mechanism study for D1 allosteric modulator project, cell-based, HEK293 D1, CRE-luciferase, secondary assay 1. shares compounds with D1 allo mod. luminescence, no dopamine; active compounds read high. luminescence at 10 µM. 1,900 compounds, 0.8% hits; in the data active means luminescence above about 3900
Isoprot counter – counter-screen for D1 modulators: isoproterenol response in HEK293 cells; HEK293 D1 CRE-luciferase, isoproterenol EC30 counter-screen; calls only at 10 µM; shares compounds with D1 allo mod; 2,200 compounds, 63% hits;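 active means luminescence in either replicate above plate mean of wells with a partly effective reference agonist dose plus 3 SD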;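 further: isoproterenol raises cAMP through native beta-adrenoceptor Gs so signal bypasses D1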
* marks the source's active call; other numbers are inactive results. A selection: hits, their analogues and other compounds. The true share with any hit is near 7.4%. Unless noted, no stated cut-off is given here; in the data, active means inhibition above about 20% (passing the limit was not always enough); inactive means the rest.

`c1ccc2c(c1)nc(NC1CCCCC1)c1nncn12` gave FXIa inh mix -5, M1 antagonist -0.065, D1 allo mod 14*, M1 ag -0.59, DAT uptake mod 1.5, FXIIa mix inh 3, D1 PAM confirm 9836*, D1 no dopamine 1048 and Isoprot counter active.
`COC(=O)c1sc(=S)sc1C(=O)OC` gave FXIa inh mix 16, M1 antagonist 0.26, D1 allo mod 3.3*, M1 ag -0.7, DAT uptake mod 0.21, FXIIa mix inh 2, D1 PAM confirm 8136*, D1 no dopamine 1608 and Isoprot counter inactive.
O=C(CSc1nnnn1-c1ccc2c(c1)OCO2)NCc1ccccc1 was read as FXIa inh mix 3, M1 antagonist -0.039, D1 allo mod -0.46, M1 ag 0.34, DAT uptake mod -0.13 and FXIIa mix inh 9.
`Cn1c(=O)c2c(nc(SCC(=O)N3CCCc4ccccc43)n2C)n(C)c1=O` gave FXIa inh mix 5, M1 antagonist 0.98, D1 allo mod -0.5, M1 ag 0.042 and FXIIa mix inh 10.
Screening CCNc1nc(NCC)nc(OCCNS(=O)(=O)c2cc(C)ccc2C)n1 returned FXIa inh mix -2, M1 antagonist -1.7, D1 allo mod -0.83, M1 ag -1.4, DAT uptake mod 1.3 and FXIIa mix inh 6.
Screening CCNc1nc(NCC)nc(OCCOC(=O)c2ccccc2)n1 returned FXIa inh mix 26, M1 antagonist 1.1, D1 allo mod 6.9*, M1 ag -0.39, DAT uptake mod 0.062, FXIIa mix inh -3, D1 PAM confirm 16012*, D1 no dopamine 1704 and Isoprot counter active.
Screening CCN(CC)C(=O)c1scc2c1OCCO2 returned FXIa inh mix 1, M1 antagonist -0.4, M1 ag -0.3, DAT uptake mod -1.4 and FXIIa mix inh 3.
For COc1ccc(OC)c2sc(NC(=O)c3ccc(S(=O)(=O)N4CCOCC4)cc3)nc12 the results were DAT uptake mod -1.2.
Screening CCCCN1CN(S(=O)(=O)c2cccs2)c2nc3ccccc3nc21 returned FXIa inh mix -6, M1 antagonist 0.98, D1 allo mod 8.4*, M1 ag 0.4, DAT uptake mod -0.19, FXIIa mix inh 3, D1 PAM confirm 13480*, D1 no dopamine 1328 and Isoprot counter active.
`CS(=O)(=O)c1nc(-c2ccccc2)cc(C(F)(F)F)n1` gave FXIa inh mix 1, M1 antagonist -0.0034, D1 allo mod 4.1*, M1 ag 0.026, FXIIa mix inh 4, D1 PAM confirm 6308* and Isoprot counter inactive.
Screening CCOC(=O)c1cc2c(=O)n3cccc(C)c3nc2n(CC2CCCO2)c1=NC(C)=O (configuration not stated) returned FXIa inh mix -83, M1 antagonist -0.47, D1 allo mod 1.6, M1 ag 0.62, DAT uptake mod 1.5 and FXIIa mix inh 2.
Cc1c(Cl)ccc2c1NC(=O)[C@]21N[C@@H](CCC(N)=O)[C@H]2C(=O)N(c3ccc(F)cc3)C(=O)[C@H]21 was read as FXIa inh mix 6, D1 allo mod -0.69, DAT uptake mod -0.71 and FXIIa mix inh -17.
`CCSc1cnc(-c2ccccc2)n1CC` gave FXIa inh mix 15, M1 antagonist 0.16, D1 allo mod 4.5*, M1 ag 0.98, DAT uptake mod -0.27, FXIIa mix inh -1, D1 PAM confirm 8832*, D1 no dopamine 1620 and Isoprot counter inactive.
`CCOc1ccc(-c2nc(S(=O)(=O)c3ccccc3)c(NCc3cccnc3)o2)cc1` gave FXIa inh mix -1, M1 antagonist -0.58, D1 allo mod 5.7*, M1 ag -0.18, DAT uptake mod -0.046, FXIIa mix inh 0, D1 PAM confirm 8380*, D1 no dopamine 1552 and Isoprot counter active.
C=C(C)C1Cc2nc(N)nc(C)c2C1 (configuration not stated) was read as FXIa inh mix -1, M1 antagonist -1.1, D1 allo mod 14*, M1 ag -0.87, DAT uptake mod -0.82, FXIIa mix inh 3, D1 PAM confirm 14408*, D1 no dopamine 1772 and Isoprot counter active.
`C=CCOc1ccc(/C(CC)=N/O)c(OC)c1` gave FXIa inh mix 4, M1 antagonist 0.33, D1 allo mod 3.4*, M1 ag -0.027, DAT uptake mod 1.4, FXIIa mix inh -3, D1 PAM confirm 8264*, D1 no dopamine 1700 and Isoprot counter inactive.
`CCOC(=O)c1c(-c2ccc(OC)cc2)csc1NC(=O)CSc1ccccc1` gave DAT uptake mod 0.2.
Cc1c2c(nc3c(C(=O)NC4CCCCC4C)cnn13)CCCC2 (configuration not stated) was read as FXIa inh mix 6, M1 antagonist 0.27, D1 allo mod 8.2*, M1 ag 0.18, FXIIa mix inh -5, D1 PAM confirm 10904* and Isoprot counter active.
Screening CCCNC(=O)c1noc2c1CCc1ccccc1-2 returned FXIa inh mix 10, M1 antagonist 0.81, D1 allo mod -0.38, M1 ag 0.73, DAT uptake mod 1.2 and FXIIa mix inh 1.
Fc1cc(Br)ccc1Nc1nc2ccccc2n2nnnc12 was read as FXIa inh mix 8, M1 antagonist -0.51, D1 allo mod 3.1*, M1 ag 0.0032, DAT uptake mod -0.46, FXIIa mix inh -2, D1 PAM confirm 10956*, D1 no dopamine 1572 and Isoprot counter inactive.
Screening COc1ccccc1-c1nnc2n1N=C(C(C)(C)C)CS2 returned FXIa inh mix 5, M1 antagonist -0.045, D1 allo mod 4*, M1 ag -1.1, DAT uptake mod 1.3, FXIIa mix inh 1, D1 PAM confirm 10640*, D1 no dopamine 1636 and Isoprot counter inactive.
Screening CCOC(=O)N1CCN(C(=O)c2ccc(Cl)c(S(=O)(=O)Nc3ccccc3)c2)CC1 returned FXIa inh mix 4, M1 antagonist 0.45, D1 allo mod 6.1*, M1 ag 0.37, DAT uptake mod 1.1, FXIIa mix inh 9, D1 PAM confirm 15076*, D1 no dopamine 1588 and Isoprot counter inactive.
